GAA850 FXN act – FXN promoter activators, primary screen, cell-based, luciferase luminescence, HEK293 lucGAA850. HEK293 lucGAA850 FXN promoter luciferase reporter, 24 h; percent of 10 µM SAHA response. activation, % at 6 µM. 360,000 tested, 0.56% active. AID 540364, 2011;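 active = activation above the average of all compounds screened plus 3 SD, cutoff fixed separately per campaign, cut at about 7.5% in these data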;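 note: 0% = DMSO wells and 100% = 10 µM SAHA wells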
C2C12 statin – suppressors of statin myotoxicity in C2C12 myotubes, primary screen, cell-based, single point, plate reader | rescue of ATP level, % at 7.49 µM | 330,000 tested, 0.78% active | C2C12 myotubes + simvastatin, ATP luminescence, 48 h; scaled: DMSO 0, geranylgeraniol control 100 | AID 602340, 2012;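 active = mean ATP rescue above about 67%, or every replicate alone reaching that limit, limit read from the data, passing the limit was not always enough; inconclusive = no clear call, values can overlap the other calls; inactive = mean under the limit and some replicate under it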;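 note: myotubes were challenged with 10 µM simvastatin during compound exposure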
MITF TRPM1 HTS – activators of MITF-driven TRPM1 promoter reporter, primary screen, cell-based, SK-MEL-5, luciferase, single point; SK-MEL-5 TRPM1-promoter luciferase, 24 h; % of positive control, neutral wells = 0; activation, % at 12.5 µM; 300,000 tested, 0.75% active;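 active = mean activation of at least 80% with every replicate also reaching 80%; inconclusive = mean reaches 80% but some replicate falls short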;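 note: 0% = neutral control wells and 100% = parthenolide positive control wells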
esBAF inh – Bmi1 luciferase reporter increase in mESCs, primary screen, esBAF inhibitor project, mouse ES cells, Bmi1 luciferase knock-in, single point. 350,000 tested, 2% active. 24 h; 100% = twice the neutral-well signal. reporter increase, % at 12.5 µM; in the data active = activation above about 40%; inconclusive = no clear call, values can overlap the other calls;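 note: 0% = median of the plate's neutral control wells and 100% = double that signal; a rise in the Bmi1 reporter signal indicates esBAF inhibition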
Wnt act – Wnt/beta-catenin pathway activators, primary screen, cell-based, plate reader, single point; Wnt/beta-catenin reporter cell assay, activator; activation, % at 9.35 µM; 300,000 tested, 1.2% active; AID 743398, 2014; in the data active = activation above about 30%, passing the limit was not always enough; inconclusive = no clear call, values can overlap the other calls;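 note: 0% = neutral control wells and 100% = positive control wells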
esBAF Ring1 qPCR – Ring1 mRNA increase in mouse ESCs, confirmation, esBAF inhibitor project, cell-based, mouse ESC, RT-qPCR, cherry-pick; shares compounds with esBAF inh; mouse ESC E14, Ring1 mRNA RT-qPCR fold change; fold change at 33 µM; 550 tested, under 10 active; AID 743176, 2013;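 active = Ring1 gene expression raised more than 2-fold over untreated cells in both replicates at either tested dose; inconclusive = only one replicate above 2-fold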;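 note: Ring1 transcript normalised to actin housekeeping signal by TaqMan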
Fgf4 repress – Fgf4 mRNA decrease in mouse ESCs, confirmation, esBAF inhibitor project, cell-based, mouse ESC, RT-qPCR, cherry-pick; mouse ESC E14, Fgf4 mRNA qPCR fold change; hits give low values; AID 743177, 2013; Fgf4 expression fold change at 33 µM; 550 tested, 4% active; shares compounds with esBAF inh;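 active = Fgf4 expression under 0.8 fold of control in both repeat measurements at one or both tested doses; inconclusive = under 0.8 fold in just a single repeat measurement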;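 note: Fgf4 transcript normalised to actin in duplex TaqMan qPCR; cells exposed to compound for 24 h before lysis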
esBAF Bmi1 qPCR – esBAF inhibition via Bmi1 de-repression, confirmation, cell-based, RT-qPCR, mouse ESC, single point, cherry-pick; fold change at 33 µM; shares compounds with esBAF inh; AID 743180, 2013; 550 tested, under 10 active; mouse ESE14 ES cells, Bmi1 mRNA qPCR fold; hits give high values;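 active = Bmi1 expression fold change above 6 at either tested concentration, seen in replicate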;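 note: higher fold means more Bmi1 de-repression and stronger esBAF inhibition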
A549 tox SP – A549 cell cytotoxicity, cytotoxicity control, plate reader, single point, cherry-pick; cell viability change % (negative = cytotoxic), % at 25 µM, hits read low; 550 tested, under 10 active; shares compounds with esBAF inh; AID 743188, 2013; call rule not given here
HepG2 cytotox SP – HepG2 cell cytotoxicity, cytotoxicity control, plate reader, single point, cherry-pick; shares compounds with esBAF inh; hits give low values; activity change, negative = inhibition, % at 25 µM; 550 tested, 4% active; in the data active = activity change below about -50%
HEK293 tox SP – HEK293 cell cytotoxicity, cytotoxicity control, plate reader, single point, cherry-pick. shares compounds with esBAF inh. activity change, negative = inhibition, % at 25 µM, hits read low. 550 tested, 3% active. AID 743190, 2013; in the data active = activity change below about -38%, passing the limit was not always enough
An asterisk follows results filed as active; ? = inconclusive; . = not tested or not shown. Most compounds without a hit are left out; they make up all but 3.3% or so of the library.

SMILES	GAA850 FXN act	C2C12 statin	MITF TRPM1 HTS	esBAF inh	Wnt act	esBAF Ring1 qPCR	Fgf4 repress	esBAF Bmi1 qPCR	A549 tox SP	HepG2 cytotox SP	HEK293 tox SP
CC(=O)c1cccc(OCc2cc(C(=O)NCCC3=CCCCC3)no2)c1	3.3	38.6	72.5	83.3*	?	1.03	1.1	0.942	-11.5	-19.2	-8.4
C=CCN(C(=O)CC(NC(C)=O)c1ccccc1)c1nc(-c2ccc(S(C)(=O)=O)cc2)cs1 (stereo not given)	1.1	-2.8	48.3	77.8*	5.3	0.939	1.23	1.12	-12.3	-11.2	-17.7
CC(C)NC(=O)N1C[C@@H]2[C@H](c3ccccc31)[C@@H](CO)N2C(=O)c1ccccc1	.	12.4	.	1.4	.	.	.	.	.	.	.
CO[C@H]1CN(C)C(=O)c2ccc(NC(=O)Nc3cc(F)ccc3F)cc2OC[C@H](C)N(C(=O)c2cnccn2)C[C@H]1C	.	-11.3	.	1.5	.	.	.	.	.	.	.
Cc1sc(NC(=O)c2cccs2)nc1-c1ccccc1	-1.3	-0.1	.	63.6*	47.3*	2.45*	0.955	2.47	-4.5	11.9	9.5
O=C([C@H]1[C@H](CO)[C@H]2Cn3c(cccc3=O)[C@@H]1N2C(=O)c1ccccn1)N1CCCCC1	.	1.2	.	0.1	.	.	.	.	.	.	.
O=C(NCc1ccc(Cl)cc1)C(=O)c1cn(CC(=O)N2CCOCC2)c2ccccc12	2.5	-2.9	9.2	11.7	5.3	.	.	.	.	.	.
C[C@@H]1CN([C@@H](C)CO)C(=O)c2cc(NC(=O)NC3CCCCC3)ccc2O[C@@H](C)CCCCO[C@H]1CN(C)C(=O)CCC(F)(F)F	.	.	.	4.3	.	.	.	.	.	.	.
C[C@@H]1CN([C@@H](C)CO)S(=O)(=O)c2ccc(-c3cncnc3)cc2O[C@H]1CN(C)C(=O)C1CC1	.	7.3	.	-4.7	.	.	.	.	.	.	.
CO[C@@H](CN(C)S(=O)(=O)c1ccc(Cl)cc1)[C@@H](C)CN([C@H](C)CO)S(=O)(=O)c1cccc(Cl)c1	.	-12.0	.	4.0	.	.	.	.	.	.	.
CCN(CC)S(=O)(=O)c1cccc(-c2cn3cc(C)ccc3n2)c1	1.1	-23.7	68.5	64.8*	.	1.1	0.774*	2.01	0.2	-48.9	-15.1
CS(=O)(=O)c1ccccc1C(=O)Nc1ccc(-c2nc3ccccc3o2)cc1	4.3	2.2	71.9	66.7*	22.3	1.19	1.07	2.19	-5.9	0.4	4.0
Oc1ccc(-c2nccc(-c3ccccn3)n2)cc1	3.5	5.6	100.9*	59.6*	24.1	1.29	1.03	1.4	2.2	8.8	10.9
COc1ccc(S(=O)(=O)N(C)C[C@H]2OCCCC[C@@H](C)Oc3ccc(NS(=O)(=O)c4ccc(F)cc4)cc3C(=O)N([C@@H](C)CO)C[C@H]2C)cc1	.	13.1	.	0.1	.	.	.	.	.	.	.
O=C1NC(=Nc2ccccc2)S/C1=C\c1cccn1-c1ccccc1	1.6	-74.5	21.2	67.0*	.	2.59*	0.444*	10.7*	-9.8	14.3	-43.3
CC(=O)N(C)c1nc(-c2ccc(Cl)cc2)cs1	2.7	-12.7	57.4	73.9*	.	1.22	0.921	1.27	-9.7	-7.5	-3.7
CCC(=O)N1[C@@H]2c3ccc(-c4ccccc4F)c(=O)n3C[C@H]1[C@H](CO)[C@H]2C(=O)NC1CCCC1	.	2.2	.	5.6	.	.	.	.	.	.	.
O=C(C[C@@H]1C=C[C@H](NC(=O)c2cccnc2)[C@H](CO)O1)NCCN1CCCCC1	.	-10.9	.	-7.4	.	.	.	.	.	.	.
O=C(c1ccccc1F)N1C[C@@H]2[C@H](c3ccccc31)[C@@H](CO)N2Cc1ccc2c(c1)OCO2	.	-6.3	.	-3.0	.	.	.	.	.	.	.

Source: PubChem (several laboratories)
